Assay outcomes deposited in PubChem BioAssay by National Center for Advancing Translational Sciences (NCATS).
This is a sample that favours compounds with a hit; in the whole collection about 6.9% have one here.
SW480 rereplic: inducers of DNA re-replication in SW480 colon cancer cells | hit rate 1.8% among 340,000 | SW480 DNA re-replication, Hoechst DNA content imaging, 48 h | Potency, µM (highest dose often 46.1 µM), for the others: at the top dose re-replication activation, hits mostly activators | AID 624297; further: potency means the concentration at half of the fitted maximal effect; % of control where 0% means no effect; nearly all actives have a fitted effect of over 55% in size
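DNA re-replication was detected as more nuclei of elevated Hoechst intensity after 48 hr exposure to compound (23 nL pinned per well of 250 cells).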
Giardia killer: Giardia lamblia killing; hit rate 0.15% among 340,000; Giardia lamblia trophozoite viability; AID 540267; activity change, % at 7.66 µM, hits read low; in the data active means activity change below about -80%; inconclusive means between about -30% and that limit;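 further: parasites exposed to compound for two days anaerobically before the ATP read; on the % scale 0 is the no-effect control and ±100 the full control effect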
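Trophozoite viability was measured as ATP-dependent luminescence, read 15-30 min after reagent addition. Before that, parasites at 100 cells/well were exposed to compounds for 48 h, anaerobically, at 37 deg C.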
MCF10A rerep: DNA re-replication induction in MCF 10a cells; AID 624296; hit rate 2.9% among 350,000; Potency, µM (highest dose often 46.1 µM), for the others: top-dose activity, positive = re-replication, usual class: activators; MCF 10A DNA re-replication, Hoechst nuclear intensity, 48 h; further: potency means the concentration at half of the fitted maximal effect; % of control where 0% means no effect; nearly all actives have a fitted effect of over 50% in size
Vif-APOBEC3G blk: blocks the Vif interaction with human APOBEC3G; HeLa A3G-eYFP + Vif (tagged APOBEC3G with the HIV-1 protein that degrades it), YFP fluorescence, overnight; Potency, µM (titrated, usually from 46.1 µM), for the others: at the highest dose activity, negative = active, actives largely listed as inhibitors; hit rate 0.076% among 410,000; AID 602310; further: potency means the concentration at half of the fitted maximal effect; on the % scale 0 is the no-effect control and ±100 the full control effect; nearly all actives have a fitted effect of over 60% in size
Target sequence (Q9HC16 whole entry, looked up): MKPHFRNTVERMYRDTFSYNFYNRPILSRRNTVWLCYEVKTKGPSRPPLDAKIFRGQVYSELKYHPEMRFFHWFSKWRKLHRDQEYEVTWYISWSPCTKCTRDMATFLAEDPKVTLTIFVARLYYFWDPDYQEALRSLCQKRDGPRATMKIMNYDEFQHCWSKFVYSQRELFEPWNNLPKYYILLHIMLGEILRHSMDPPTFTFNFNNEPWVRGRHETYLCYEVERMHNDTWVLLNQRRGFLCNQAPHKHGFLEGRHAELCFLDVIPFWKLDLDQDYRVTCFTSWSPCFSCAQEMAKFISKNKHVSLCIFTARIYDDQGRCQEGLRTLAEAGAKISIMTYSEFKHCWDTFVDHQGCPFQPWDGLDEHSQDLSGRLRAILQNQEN
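Read-out is eYFP fluorescence (Ex 488/Em 500-530) from Vif-expressing HeLa A3G-eYFP cells; more signal means A3G escaped Vif-mediated degradation. Cells plated overnight, compound pinned in, incubated overnight at 37 deg C.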
IL1B secr inh: inflammasome signaling inhibition, IL-1 beta readout; activity change, % at 57.5 µM; hit rate 4.7% among 360,000; THP-1 LPS/ATP IL-1B secretion, AlphaLISA, 16 h; hits give low values; in the data active means activity change below about -50%; inconclusive means mostly about -30% to -49%; further: on the % scale 0 is the no-effect control and ±100 the full control effect
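THP-1 cells pretreated 1 hr with compounds (up to 57.5 uM final), then stimulated with LPS (250 ng/mL final) plus ATP (1.25 mM final); secreted IL-1B measured by AlphaLISA after 16 hr, decreased signal indicating inhibition.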
Vif-A3F inh: inhibitors of Vif-A3F interaction; HeLa A3F-eYFP + Vif (tagged APOBEC3F with the HIV-1 protein that degrades it), YFP fluorescence increase; Potency, µM (top dose mostly 46.1 µM), for the others: top-dose activity, negative = active; hit rate 0.2% among 390,000; AID 602313; further: potency means the concentration at half of the fitted maximal effect; % of control where 0% means no effect; nearly all actives have a fitted effect of over 65% in size
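HeLa cells stably expressing Vif plus C-terminally eYFP-tagged A3F were seeded, incubated overnight at 37 deg C, dosed with compound, incubated overnight again at 37 deg C. Yellow fluorescence (Ex 488/Em 500-530) reported blocked Vif-mediated A3F-eYFP degradation.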
* = called active by the depositor; ? = inconclusive; · = no result given; [ ] = remark or other dose. Unless noted, the call rests on the fitted dose curve; in most records, active means well fitted curve in the direction sought with a large enough effect; inconclusive means small, poorly fitted or top-dose-only effect, or another doubt; inactive means no such curve, though single readings can be large; an effect the other way counts as inactive or inconclusive.

SMILES	SW480 rereplic	Giardia killer	MCF10A rerep	Vif-APOBEC3G blk	IL1B secr inh	Vif-A3F inh
CCCn1c(=N)c(C(=O)NCc2cccnc2)cc2c(=O)n3cccc(C)c3nc21	·	·	·	-3.1%	·	-14.2%
Cc1ccc(OCCCC(=O)N(C)CC(=O)Nc2ccccc2Br)cc1	-81.8%	-9.1	-12.5%	-3.7%	-55.4*	?
Nc1c(Cl)ncnc1N/N=C/c1ccc2ccccc2n1	0.259µM*	-6.8	20.6µM*	-23.1%	-82.5*	-8.6%
CC1(C)O[C@H]2[C@@H](O1)[C@@H](C(=O)Nc1cc(F)ccc1F)O[C@@H]1OC(C)(C)O[C@@H]12	·	·	·	1.8%	·	-0.7%
Fc1ccccc1CNCCC(Cc1ccccc1)c1ccc2c(c1)OCO2 (centres undefined)	?	-9.6	29.1%	-1.4%	-97.8*	-7.3%
CCc1ccc(C2c3[nH]c4ccccc4c3CCN2C(=O)c2ccc(=O)n(C)n2)cc1 (centres undefined)	13.1%	-18.4	16.0%	-22.8%	29.8	-12.8%
COc1nn(CC(=O)N2N=C(C(F)F)CC2(O)C(F)F)cc1[N+](=O)[O-] (centres undefined)	-8.6%	15.3	2.9%	-0.2%	19.8	-9.2%
CCN(Cc1ccccc1)S(=O)(=O)c1ccc(C(=O)N(CCCN(C)C)c2nc3cc4c(cc3s2)OCCO4)cc1	?	3.3	?	-12.1%	-94.9*	6.8%
Cc1cc(Nc2ccccc2F)n2nc(-c3ccccc3)nc2n1	·	·	·	-0.8%	·	0.3%
O=C1/C(=C\c2c(NCCOCCO)nc3ccccn3c2=O)SC(=S)N1Cc1ccco1	-34.5%[1.84 µM]	-15.1	9.2µM*	-10.5%	58.3	?
CCN(c1ccccc1)S(=O)(=O)c1ccc2[nH]cc(C(=O)NCc3ccc(C)cc3)c(=O)c2c1	·	·	·	2.3%	·	2.6%
O=C(Cc1ccc(-c2ccccc2)cc1)Nc1ccccn1	-4.9%	-16.3	?	-4.5%	-69.5*	?
COc1ccccc1CNC(=O)CN1C(=O)CSc2ccc(S(=O)(=O)N3CCCCC3)cc21	·	·	·	0.6%	·	6.3%
COC(=O)C1=C(C)N(Cc2ccc(C)cc2)C(=O)/C1=C\c1cc(OC)c(OC)c(OC)c1	?	-1.8	?	-27.1%	-79.1*	?
CCc1ccc(C2=NN(CCC(=O)NC(C)CCc3ccccc3)C(=O)CC2)cc1 (centres undefined)	-4.9%	-4.0	12.3%	1.4%	-52.3*	-1.9%
O=C(C1=C[C@@H](c2csc3ccccc23)C[C@@H](OCCCCO)O1)N1CCN(Cc2ccc3c(c2)OCO3)CC1	-5.0%	3.1	?	-0.6%	?	-5.6%
O=C(Cn1cncn1)NCc1cccc(C(F)(F)F)c1	-28.0%	3.5	0.651µM*	-1.3%	3.4	5.6%
Cc1ccc(NC(=O)N2N=C(c3ccc(F)cc3)CC2c2ccc(F)cc2)cc1 (centres undefined)	5.17µM*	6.9	5.6%	4.9%	-3.7	-12.4%
COc1cccc(NC(=O)c2ccccc2Oc2ccccc2)c1	-21.7%	-13.2	-0.6%	-1.7%	-24.3	1.6%
COC(=O)c1sc2cccc(F)c2c1S(=O)(=O)NCc1ccccc1Cl	·	·	·	1.6%	·	1.9%
CCC(=O)N1CCc2cc(S(=O)(=O)NCCC(=O)Nc3ccc(OC)c(OC)c3)ccc21	·	·	·	-4.8%	·	4.9%
Cc1ccc(C(=O)c2cn(Cc3cccc(F)c3)c3nc(C)ccc3c2=O)cc1	·	·	·	-5.7%	·	-1.9%
CC(=O)c1c(C)[nH]c(C(=O)Nc2cccc(C#N)c2)c1C	5.3%	-6.9	-0.7%	-2.3%	-3.7	-12.5%
Cc1cccc(OCCC(=O)Nc2ccc(F)c(Cl)c2)c1	3.0%	-10.0	17.2%	-7.6%	-84.1*	-17.3%
Cc1ccc(C)c(CSc2cn(CC(=O)N3CCCC3)c3ccccc23)c1	·	·	·	-6.6%	·	1.4%
SMILES	SW480 rereplic	Giardia killer	MCF10A rerep	Vif-APOBEC3G blk	IL1B secr inh	Vif-A3F inh
COc1ccc(NC(=O)Cn2nnc(C(=O)NCCc3ccccc3)c2N)c(OC)c1	1.5%	-21.6	1.2%	1.1%	26.2	-8.2%
Cc1ccc(S(=O)(=O)CCC(=O)Nc2nccs2)cc1	-2.4%	-3.6	0.2%	-3.0%	6.8	-10.3%
O=C(Cc1ccccc1)Nc1nccs1	-6.0%	?	-0.7%	1.0%	-5.0	0.7%
CC(=O)c1c2c3c(c(Br)ccc3n(C)c1=O)C(=O)c1ccccc1-2	-0.7%	-29.3	15.3%	-2.6%	-19.7	-29.3%
Clc1nssc1=Nc1ccc(Br)cc1	?	-11.2	?	-20.9%	-96.9*	0.5%
CC(CCc1ccccc1)NC(=O)CCN1N=C(c2ccccc2)CCC1=O (centres undefined)	-2.4%	-4.1	1.5%	2.2%	?	0.1%
Cc1ccc(OCC(=O)Nc2ccc3c(c2)C(=O)NC3=O)cc1	-3.0%	-11.8	-2.0%	1.8%	-23.3	0.9%
CCCCNC(=S)N1CCN(c2ccccc2Cl)CC1	-0.6%	13.9	16.6%	-3.3%	-57.9*	0.3%
Cc1ccc(C)c(N2CCN(CCCNC(=O)c3ccc4nc(CCc5ccccc5)oc4c3)CC2)c1	·	·	·	9.6%	·	2.4%
CCN(CC)C(=O)COc1ccc(-c2nnc(Nc3ccc(OC)c(C(=O)NC)c3)c3ccccc23)cc1	-18.6%	4.5	?	1.3%	-78.6*	-8.7%
CC(OCc1ccccc1)C(NC(=O)OC(C)(C)C)C(=O)NC1COC2CC(n3cc(F)c(=O)[nH]c3=O)OC12 (centres undefined)	·	-23.0	·	2.6%	·	·
Cc1cccc(-c2nnc(SCC#N)n2-c2cccc(Cl)c2)c1	-5.5%	-7.3	16.2%	1.2%	?	-11.6%
O=C(CN1CCC(C(=O)c2ccc(F)cc2)CC1)Nc1ccccc1	0.6%	8.8	1.9%	-5.8%	-15.2	3.6%
C[C@H](CO)N1C[C@H](C)[C@@H](CN(C)C(=O)Nc2ccc(C(F)(F)F)cc2)Oc2ccc(NC(=O)C3CCCCC3)cc2C1=O	2.4%	19.9	-8.0%	2.9%	-52.7*	-2.2%
Cc1cc(N2CCN(S(=O)(=O)c3ccccc3)CC2)c2ccccc2n1	?	14.0	3.66µM*	0.9%	-15.3	-2.5%
O=C(/C=C\c1ccco1)Nc1cc([N+](=O)[O-])ccc1F	0.581µM*	-29.2	?	?	22.3	0.0%
COC(=O)c1ccc(N=C2S/C(=C\c3cc(C)n(-c4cccnc4)c3C)C(=O)N2C)cc1	18.4µM*	10.7	?	-2.0%	?	-8.9%
OCCNCc1cc(Br)ccc1OCc1ccc(Cl)cc1	14.1%	3.6	9.9%	0.6%	?	-11.6%
Oc1ccc2ccccc2c1/C=N/Nc1nnc(-c2ncc[nH]2)c2ccccc12	0.651µM*	-9.0	?	?	69.0	?
Cc1ccc(F)cc1C(=O)N1CCCCC1c1cc(C(=O)NC(C)C)no1 (centres undefined)	·	·	·	-0.5%	-55.7*	·
COc1ccc(CNCCC(c2ccccc2)c2ccc3c(c2)OCO3)cc1 (centres undefined)	?	5.7	18.4µM*	-6.9%	-87.5*	8.6%
COc1ccc(C(=O)CN2C(=O)N(c3ccc(C(C)=O)cc3)S(=O)(=O)c3ccccc32)cc1	·	·	·	4.3%	·	5.6%
COc1ccc(-c2csc(NC(=O)CSc3n[nH]c(C)n3)n2)cc1	8.3%	21.2	55.7%	0.1%	-90.8*	1.6%
COc1ccccc1C(=O)Nc1nnc(S(=O)(=O)N(C)c2ccc(Cl)cc2)s1	·	·	·	4.8%	·	-1.6%
O=C(O)[C@H]1C[C@@H](CP(=O)(O)O)CCN1	1.4%	-11.7	-1.7%	-1.8%	·	·
O=C(N/N=C/C(Cl)=C/c1ccccc1)c1ccccn1	10.1%	38.1	3.4%	-4.9%	-57.3*	-6.4%
CC1CCCCN1S(=O)(=O)c1csc(C(N)=O)c1 (centres undefined)	-11.9%	10.2	2.1%	1.0%	14.1	-0.7%
